# Bioassay records deposited in PubChem by several laboratories.
# M1 ag – activates the M1 muscarinic receptor; CHO-M1 cells, Fluo-4 calcium fluorescence, agonist mode; hits give high values; B-score at 10 µM; hit rate 3% among 64,000;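 active means fluorescence rise, raw or as B-score row- and column-corrected plate score, outside the 99.7% band of its plate's samples, either direction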
# M1 antagonist – antagonists of rat M1 muscarinic receptor; P08482; CHO-M1 cells, Fluo-4 calcium, ACh EC80 antagonist mode; hits give low values; B-score at 10 µM; hit rate 3.4% among 64,000; AID 628;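 active means calcium fluorescence response, raw or row-and-column corrected B-score, differing from the plate sample mean either way at a set confidence level, mostly lower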
# Target sequence (P08482 whole entry, looked up): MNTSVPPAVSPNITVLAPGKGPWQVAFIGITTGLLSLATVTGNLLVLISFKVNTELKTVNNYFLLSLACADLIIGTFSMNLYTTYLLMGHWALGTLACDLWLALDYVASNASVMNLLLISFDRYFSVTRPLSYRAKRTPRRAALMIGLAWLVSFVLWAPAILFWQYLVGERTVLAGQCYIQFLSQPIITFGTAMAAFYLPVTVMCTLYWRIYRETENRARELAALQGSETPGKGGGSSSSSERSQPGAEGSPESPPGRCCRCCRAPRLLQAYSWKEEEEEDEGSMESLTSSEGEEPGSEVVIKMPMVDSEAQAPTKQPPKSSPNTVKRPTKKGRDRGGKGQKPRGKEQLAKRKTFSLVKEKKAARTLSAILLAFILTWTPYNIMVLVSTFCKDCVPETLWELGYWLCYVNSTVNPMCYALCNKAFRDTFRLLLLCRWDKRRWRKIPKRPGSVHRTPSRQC
# D1 mod – allosteric modulators of human D1 dopamine receptor. HEK293 D1, CRE-luciferase, dopamine EC30 potentiation; actives deviate in either direction. hit rate 5.9% among 58,000. P21728. B-score at 10 µM;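 active means luminescence count or its row- and column-corrected plate score outside the 99.7% band of the plate's sample wells, on either side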
# Htt clearance – mutant huntingtin protein clearance | AID 853 | HeLa Exon1htt(103Q)mCFP, aggregate imaging; zero = plate's median compound well | hit rate 0.42% among 47,000 | inhibition, % at 1.5 µM;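 active means inhibition of aggregate fluorescence above about 70%, also judged a hit by eye on the cell image, limit read from the data, passing the limit was not always enough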;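 further: cells exposed to compound for three days before fixation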
# M1 antag confirm – M1 muscarinic receptor (rat) antagonism, confirmed; shares compounds with M1 antagonist; CHO-M1 cells, Fluo-4 calcium, ACh EC80 antagonism; hits give low values; calcium response (max-min fluorescence) at 10 µM; hit rate 43% among 1,700;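 active means calcium response below the same-plate mean of wells given acetylcholine alone at its 80%-effect dose, minus 3 SD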;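 further: raw fluorescence intensity difference in arbitrary instrument units and not normalized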
# mGluR4 antag – selectivity test for M1 antagonists: human mGluR4 receptor; fluorescence response (max-min) at 10 µM; CHO-mGluR4 calcium flux, Fluo-4 fluorescence, glutamate EC80; hits give low values; shares compounds with M1 antagonist; hit rate 0.9% among 1,700;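 active means fluorescence response below the plate's average for near-maximal glutamate wells, less 3 SD of those wells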;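 further: raw unnormalized fluorescence span taken in the window right after glutamate addition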
# * marks the source's active call; other numbers are inactive results; x = no result given. Compounds with a hit are over-represented: about 9.1% of the library has one in this group of screens.
SMILES,M1 ag,M1 antagonist,D1 mod,Htt clearance,M1 antag confirm,mGluR4 antag
CCn1cc(C(=O)Nc2ccc(NC(=O)c3ccco3)cc2)c(=O)c2ccc(C)nc21,-0.6,0.36,1.5,x,x,x
CCOc1ccccc1N1CCN(CC(O)COc2ccc3c(C)cc(=O)oc3c2)CC1 (configuration not stated),1.1,-1.5*,x,x,455*,264
CC1CCN(S(=O)(=O)c2cccc(C(=O)O)c2)CC1,x,x,x,-146,x,x
CC1CCCN(c2nc3ccsc3c(=O)s2)C1 (configuration not stated),0.092,-7.2*,3.8*,15,273*,201
Cc1cccc(NC(=O)C2CCN(S(=O)(=O)c3cccs3)CC2)n1,-2,-2.9*,x,-10,637,270
O=C(COC(=O)C1CCCCC1C(=O)N1CCc2ccccc21)NCc1ccco1 (configuration not stated),0.57,1.3,-0.33,x,x,x
CCOc1ccc(S(=O)(=O)Nc2cc(Cl)ccc2O)cc1,-0.058,-3.1*,-0.21,32,457*,225
C=CCn1c(C)nc2c(c1=O)c1nc3ccccc3nc1n2-c1ccc(C)cc1,-0.79,0.23,0.4,x,x,x
CCn1nc(C)c(NC(=O)CCCSc2nc(-c3ccco3)cc(C(F)(F)F)n2)c1C,-0.41,0.052,0.095,x,x,x
O=C(CNC(=O)c1ccc(Cl)cc1)NCCCn1ccnc1,-0.58,-0.0051,-0.32,x,x,x
CC(=O)Nc1ccc(-c2nnc(SCc3c(C)cc(C)cc3C)n2C)cc1,x,x,x,16,x,x
COc1cc(OC)cc(C(=O)Nc2cccc(NC(C)=O)c2)c1,-0.81,-3.6*,x,x,666,242
CCOC(=O)c1oc2ccc(CNCCO)c(Cl)c2c1C,-0.76,-1.9*,-0.69,9,519*,212
O=C(CCCC(=O)N1CCCc2ccccc21)N1CCCc2ccccc21,1.2,-0.42,-0.27,-43,x,x
CCCS(=O)(=O)N1CCN(Cc2ccc(OCc3ccccc3)c(OC)c2)CC1,1.3,-0.87,0.43,x,x,x
O=S(=O)(Nc1ccc2c(c1)OCCO2)c1cccc2nsnc12,1.1,-2.7*,-1.5,x,362*,225
COc1ccc(-n2c(SCc3nnc(-c4ccccc4)o3)nnc2-c2ccccc2)cc1,0.75,0.37,x,x,x,x
Cc1cc(/C=N/n2cnnc2)c(C)n1-c1ccc(OCc2ccc(F)cc2)cc1,0.4,-2.4*,-2.6,x,503*,247
COc1cc2c(C(=O)NCCCN3CC(C)CC(C)C3)cn(CC(C)C)c(=O)c2cc1OC (configuration not stated),-0.13,-2.5*,x,1,499*,238
CCCN(CCO)Cc1cccc(Cl)c1,-0.013,-2.6*,-0.0055,6,715,194
CC1CCN(C(=O)CSc2ccc3nnc(-c4ccccc4)n3n2)CC1,-0.23,1.8,1.4,x,x,x
Cc1ccc(SCCCCN2C(=O)NC(C)(C)C2=O)cc1,0.76,-2.1*,-0.068,7,480,194
COC(=O)c1ccccc1NC(=O)N1CCN(C(=O)c2ccco2)CC1,0.57,-0.51,-0.036,x,x,x
CC1CC(C)CN(c2nc3c(c(=O)[nH]c(=O)n3C)n2CCSc2nc3ccccc3o2)C1 (configuration not stated),-1.5,-0.00083,0.015,x,x,x
Nc1nnc(Cc2ccc(Cl)cc2)s1,0.012,0.15,0.1,x,x,x
SMILES,M1 ag,M1 antagonist,D1 mod,Htt clearance,M1 antag confirm,mGluR4 antag
COc1ccc(-c2noc(CCC(=O)Nc3ccc(C)c(C)c3)n2)cc1,-0.0018,-3.2*,-0.3,x,647,166
c1ccc(Cn2nnnc2C(c2ccccc2)N2CCN(c3nc4ccccc4s3)CC2)cc1 (configuration not stated),-1.4,-2.1*,x,x,623,241
CCOc1ccc2sc(NS(=O)(=O)c3ccc(OC)c(OC)c3)nc2c1,1.9,0.16,0.5,x,x,x
CCCOc1ccc2oc(=O)c3c(c2c1)CCCN3C(=O)CN(C)Cc1ccccc1,-0.22,-6.5*,-0.0071,-4,386*,265
COCc1nnc(NS(=O)(=O)c2ccc(Br)cc2)s1,0.069,-0.0023,-1.3,x,x,x
Cn1c(=O)c2c(nc(CN3CCC(C(N)=O)CC3)n2Cc2c(F)cccc2Cl)n(C)c1=O,0.8,-0.0026,0.82,x,x,x
Cc1nn(-c2ccccc2)c(=S)n1-c1ccccc1,-0.29,0.0041,-0.27,19,x,x
COc1ccc(Nc2nc(N)nc(CN3CCC(Cc4ccccc4)CC3)n2)cc1,-1.4,-10*,-3*,x,319*,265
CN(Cc1cccs1)S(=O)(=O)c1cccs1,-0.6,0.9,0.81,-24,x,x
COC(=O)c1c(NC(=O)CN2CCN(C(=O)c3ccco3)CC2)c2c(C)cccc2n1C,2.5,-0.83,-0.61,-15,x,x
CC(=O)OCc1c(COC(C)=O)[n+](=O)c2ccccc2n1[O-],-0.069,-2.6*,x,x,634,267
COc1ccc(Oc2c(C)oc3c(CN(C)C)c(O)ccc3c2=O)cc1,0.43,-7.5*,x,15,371*,182
CC(C)c1ccc(C2C3CSCC=C3C(C#N)=C(N)C2(C#N)C#N)cc1 (configuration not stated),x,x,x,-18,x,x
COc1ccccc1NC(=O)NCCN1C(=O)C2C3C=CC(C3)C2C1=O (configuration not stated),-0.55,-0.27,1.1,x,x,x
CCCN(CCO)Cc1ccc(Cl)c(Cl)c1,-0.48,0.22,-1.4,-2,x,x
O=C(Cc1ccc(F)cc1)Nc1c2c(nn1-c1cccc(Cl)c1)CS(=O)C2 (configuration not stated),-0.016,0.39,-0.22,25,x,x
CCn1c(CSc2ncccn2)nnc1SCC(=O)N1CCc2ccccc21,-0.95,-5.4*,0.9,x,474,225
O=S(=O)(Nc1nc2ccccc2[nH]1)c1ccc(Cl)cc1,0.16,-16*,-0.078,37,70*,246
CCOC(=O)CSc1nc(C2CC2)nc2ccccc12,-0.12,0.28,0.35,-19,x,x
CCC(=O)N1CCNC(=O)C1CC(=O)Nc1ccc(C)c(Cl)c1 (configuration not stated),0.62,-0.28,0.34,15,x,x
CCOC(=O)c1cncc(NC(=O)c2ccccc2)c1,-1,0.018,-0.27,x,x,x
CCCc1cc(NCCN2CCOCC2)n2c(nc3ccccc32)c1C#N,-0.076,-0.52,x,x,x,x
O=C(CC1CCCCC1)Nc1ncn[nH]1,x,x,x,11,x,x
CCOC(=O)C1=C(c2ccccc2)NC(SCC(=O)Nc2ccccc2C)=C(C#N)C1c1ccco1 (configuration not stated),0.015,1.1,0.23,x,x,x
CCOC(=O)CNC(=O)CSc1nc(NCc2ccccc2)nc(N(C)C)n1,0.48,-1.8*,-0.85,x,683,254
SMILES,M1 ag,M1 antagonist,D1 mod,Htt clearance,M1 antag confirm,mGluR4 antag
Cc1sc2ncnc(SCC(=O)N3CCCC3=O)c2c1C,-1.4,-4.3*,2,x,651,262
CC(C)(O)C#CC#CCN1CCOCC1,-0.88,-1.1*,-0.46,x,637,191
O=C(CSCSCC(=O)Nc1ccc2c(c1)OCO2)Nc1ccc2c(c1)OCO2,0.24,-0.25,1,x,x,x
CCc1c(C(=O)NC2CCCC2)csc1C,2,-2.2*,-0.94,-49,653,190
O=S(=O)(/N=S1/CC=CCN1S(=O)(=O)c1ccccc1)c1ccccc1 (configuration not stated),-1.4,-2.1*,0.061,22,666,243
N#Cc1c(N)c(C#N)c(-c2ccc3c(c2)OCO3)c2c1CCCC2,0.0041,-0.44,-0.77,x,x,x
